The results in this text go back to PubChem BioAssay AID861 (The Scripps Research Institute Molecular Screening Center, 2007).

The campaign covered roughly 200,000 compounds. About 360 (0.18%) were called active. This excerpt belongs to a sample that is enriched for actives. A number with no mark means an inactive call. No stated cut-off is given here; in the data, active means inhibition above about 25%; inactive means the rest.

Sequence of Toll-like receptor 4 (Homo sapiens) + Myeloid differentiation primary response protein MyD88 (Homo sapiens) (O00206 whole entry, looked up): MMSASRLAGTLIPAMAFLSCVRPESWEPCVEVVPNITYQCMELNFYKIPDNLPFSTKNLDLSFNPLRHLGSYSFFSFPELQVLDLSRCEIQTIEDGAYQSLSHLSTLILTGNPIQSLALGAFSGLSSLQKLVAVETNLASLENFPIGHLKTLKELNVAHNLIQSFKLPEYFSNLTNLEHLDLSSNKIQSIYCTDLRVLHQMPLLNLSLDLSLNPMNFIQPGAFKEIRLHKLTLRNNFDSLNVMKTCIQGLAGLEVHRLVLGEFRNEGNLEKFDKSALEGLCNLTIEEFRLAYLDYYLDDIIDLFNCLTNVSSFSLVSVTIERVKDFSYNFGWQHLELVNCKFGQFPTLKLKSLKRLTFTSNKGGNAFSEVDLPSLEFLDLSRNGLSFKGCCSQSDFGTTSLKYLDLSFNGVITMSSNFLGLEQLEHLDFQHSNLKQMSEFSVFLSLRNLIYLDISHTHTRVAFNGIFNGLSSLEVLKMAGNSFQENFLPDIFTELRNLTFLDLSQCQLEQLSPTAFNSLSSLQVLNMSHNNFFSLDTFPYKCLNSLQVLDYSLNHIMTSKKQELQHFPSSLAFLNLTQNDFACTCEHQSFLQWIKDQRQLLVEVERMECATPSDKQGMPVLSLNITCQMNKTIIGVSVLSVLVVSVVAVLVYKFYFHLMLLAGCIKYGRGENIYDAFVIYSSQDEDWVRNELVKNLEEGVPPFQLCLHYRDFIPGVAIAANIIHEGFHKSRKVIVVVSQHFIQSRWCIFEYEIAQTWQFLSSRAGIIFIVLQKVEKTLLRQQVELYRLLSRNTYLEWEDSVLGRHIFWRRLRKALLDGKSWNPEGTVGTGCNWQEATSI
Sequence of Toll-like receptor 4 (Homo sapiens) + Myeloid differentiation primary response protein MyD88 (Homo sapiens) (Q99836 whole entry, looked up): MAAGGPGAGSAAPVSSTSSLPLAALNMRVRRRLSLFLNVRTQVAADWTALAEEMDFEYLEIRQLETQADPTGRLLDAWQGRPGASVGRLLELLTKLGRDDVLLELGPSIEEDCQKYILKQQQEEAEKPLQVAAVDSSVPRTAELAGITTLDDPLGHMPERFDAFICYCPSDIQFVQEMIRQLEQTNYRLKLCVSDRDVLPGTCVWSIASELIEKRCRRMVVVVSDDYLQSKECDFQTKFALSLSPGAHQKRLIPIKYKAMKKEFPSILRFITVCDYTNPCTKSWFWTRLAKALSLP

This assay addresses Toll-like receptor 4 (Homo sapiens) + Myeloid differentiation primary response protein MyD88 (Homo sapiens) (UniProt O00206+Q99836). The experiment in a line: inhibitors of TLR4-MyD88 association in cells, primary screen, cell-based, HeLa CL3-4, BLA complementation, FRET ratio (AID 861).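 Further: 0% = vehicle and 100% = reference inhibitor.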 To be noted: HeLa CL3-4 TLR4/MyD88 BLA complementation, at 8.4 µM, hits give high values.
For the molecule `CC(=O)Nc1ccc(C(=O)CSc2nc3ccc(C)cc3[nH]2)cc1`, the inhibition is 5.15%.
Next, `CSC(=S)N/N=C/c1c[nH]c2ccccc12`: -16.8%; `COCCNC(=O)NC(=O)COC(=O)C1(c2ccc(Cl)cc2)CC1`: 1.43%.
Then `O=C(CCN1C(=O)c2ccncc2C1=O)Nc1cc(F)ccc1F`, with 1.62%; and `O=C(OCC(=O)c1c[nH]c2ccccc12)c1cccc(O)c1`, with -10%; and `Cc1nc(N2CCN(c3ncccn3)CC2)c2oc3ccccc3c2n1`, with 7.8%.
Then `COC(CNC(=O)Cn1ncc2ccsc2c1=O)OC`, with -15.6%; and `O=C(c1ccc(F)cc1)c1cn(Cc2ccc(F)cc2)c2cc3c(cc2c1=O)OCCO3`, with -6.89%; and `O=C(Cc1csc(Nc2nc(=S)[nH]c3ccccc23)n1)NCCCN1CCN(c2cccc(Cl)c2)CC1`, with -1.51%.
On to `O=C(NCC1CCCO1)C1CCN(C2CCN(C(=O)C3CCCCC3)CC2)CC1` (stereo not drawn), for which the inhibition was -1.44%.
Next, `CCOC(=O)C1=C(CC)Nc2ccccc2N=C1N`: -10.4%.
For `CCNC(=O)N1c2ccccc2Sc2ccccc21`, the inhibition was 7.55%.
Then `Cc1cc(-c2csc(N)n2)c(C)n1Cc1ccccc1`, with 5.78%; and `Cc1ccc(Oc2cc(NC(=O)CCCn3nc(C)c([N+](=O)[O-])c3C)cc([N+](=O)[O-])c2)cc1`, with -10.9%.
Then `O=C(NNC(=S)Nc1ccccc1)c1cccc(S(=O)(=O)N2CCOCC2)c1`, with -2.25%.
For `O=C(Nc1ccc(-n2ccnc2P(=O)(O)c2ccccc2)cc1)c1ccccc1Br`, the inhibition was -8.07%.
As for `O=[N+]([O-])c1ccc(N2CCN(CC(O)COc3ccccc3)CC2)cc1` (stereo not drawn), the inhibition is 5.02%.
Then `CCOc1ccc(C(C)=O)cc1COC(=O)c1cnc(Cl)c(Cl)c1`, with 15.1%; and `O=C(CO/N=C/c1ccccc1OC(F)F)NC1CCCC1`, with 16.4%; and `COc1ccc(C2CC(c3cccs3)=NN2c2ccc(F)cc2)cc1OC` (stereo not drawn), with 5.58%.
For the molecule `Cc1ccc2[nH]c(=O)c(CN3CCCCC3)c(-c3ccccc3)c2c1`, the inhibition is 16.6%.
As to `COc1ccc(C2Nc3ccccc3C(=O)N2c2ccc(Cl)cc2)cc1Cn1cc([N+](=O)[O-])cn1` (stereo not drawn), the inhibition was -3.28%.
Next, `CC1CCN(C(=O)c2ccc(CSc3ccc(Cl)cc3)cc2)CC1`: 2.08%; `CCOc1ccc(-n2cnnn2)cc1S(=O)(=O)N1CCC(C)CC1C` (stereo not drawn): -2.33%; `Cc1cc(/C=N/NC(=O)CC2(C)OCCO2)c(C)n1-c1ccc(Cl)c(Cl)c1`: -8.27%.
For the molecule `CC(C)CCN1C(=O)c2ccc(C(=O)Nc3cccc(S(N)(=O)=O)c3)cc2C1=O`, the inhibition was 1.58%.
Consider `CNC(=O)c1ccsc1NC(=O)c1ccc(S(=O)(=O)N2CCOCC2)cc1`, for which the inhibition is 0.17%.
Then `CC(Sc1nc2c([nH]c3ccccc32)c(=O)n1C)c1ccccc1` (stereo not drawn), with 8.9%; and `CCSc1nc(C)nc2c1oc1ccccc12`, with 1.7%; and `Cc1ccc(OCc2nnc(SC3CCc4ccccc4C3=O)n2C)cc1` (stereo not drawn), with -13.3%.
Next, `O=C(CNC1CCCCC1)NCC1(c2ccccc2)CCCC1`: -4.02%.
Next, `N#CC1(NC(=O)COc2ccc3oc4ccccc4c3c2)CCCCC1`: -7.56%; `Cc1ccnc2nc(C(=O)OCC(=O)N(CC(C)C)CC(C)C)nn12`: -2.14%.
Turning to `CC1CCN(C(=S)c2cccc(O)c2)CC1`, the inhibition is -6.27%.
Next, `CSc1ccc(/C=N/N2CCN(Cc3ccccc3Cl)CC2)cc1`: 8.51%.
Then `CCOC(=O)c1c(N)sc(C(C)=O)c1C`, with 1.12%; and `CCCCCCn1c(CN2CCCCC2)nc2c1c(=O)n(C)c(=O)n2C`, with 3.83%; and `Cc1ccc(NC2=C(Cl)C(=O)OC2OC(=O)c2ccccc2C)cc1` (stereo not drawn), with -14.9%.
Next, `COC(=O)Cc1cc(=O)n(-c2nc3ccccc3s2)[nH]1`: 25.2% (active); `CC(=O)c1cc(C#N)c(N2CCCCC2)nc1C`: 7.39%; `Cc1nc2ccccc2n1CC(=O)N/N=C/c1cccs1`: -1.34%.
For `CN(c1ccccc1)c1nc(N)c([N+](=O)[O-])c(NCc2ccco2)n1`, the inhibition was -1.5%.
Next, `COc1cc(/C=N/O)ccc1OCc1ccc([N+](=O)[O-])cc1`: -3.68%; `COc1cc(C(=O)N[C@@H](C)C(=O)NCc2ccco2)cc(OC)c1OC`: 5.84%.
Next, `O=C(Nc1ccccc1)O/N=C1\CCCCC1c1ccc([N+](=O)[O-])cc1[N+](=O)[O-]` (stereo not drawn): 5.14%.
Next, `O=C(Nc1ccccc1Cl)c1ccc2nsnc2c1`: 7.26%.
For the molecule `COc1ccc(-c2nn(-c3ccccc3)cc2/C=N/Nc2ccccn2)cc1OC`, the inhibition is -3.61%.
Next, `COc1ccccc1CC(=O)Nc1ccc(F)cc1F`: -14.3%.
Then `CC(=O)NCCc1nc2cc(NC(=O)c3ccccc3)ccc2n1C`, with -9.04%; and `Cn1cc(CN2CCC(C(O)CCc3ccccc3)CC2)c(-c2ccccc2F)n1` (stereo not drawn), with -13.8%; and `CC1=NN(c2cccc(Cl)c2)C(=O)C12CC(C)=C(C)CS2` (stereo not drawn), with 2.14%.
Then `O=C(/C=C/c1ccc(F)cc1)NCCNC(=O)/C=C/c1ccc(F)cc1`, with -2.71%; and `O=C(CCCOc1ccccc1)NCc1ccco1`, with 9.17%.
On to `Cc1ccccc1-n1cc(CNC(=O)CC2C(=O)NCCN2C/C=C/c2ccccc2)cn1` (stereo not drawn), for which the inhibition was -13.3%.
Next, `COC(=O)/C(=C1\Oc2ccc(C(C)(C)C)cc2S1)C(F)(F)F`: 6.06%; `Cc1nn(Cc2ccc(Cl)cc2)c(Cl)c1/C=N/NC(=O)CNc1ccccc1F`: -10.4%; `O=C(c1ccc2ccccc2n1)N1CCN(c2ccccc2Cl)CC1`: -7.41%.
Then `O=c1cnnc(Nc2ccccc2F)[nH]1`, with 6.52%; and `CC(Oc1ccc(Br)cc1Br)C(=O)NC1CCCC1` (stereo not drawn), with -3.01%.
Next, `COc1cc(CN2CCNC(=O)C2CC(=O)NCCc2ncccc2C)cc(OC)c1` (stereo not drawn): -11.2%.
As for `Cc1ccc(NC(=O)c2ccccn2)cc1S(=O)(=O)N1CCOCC1`, the inhibition is -12.9%.
Next, `O=C(COC(=O)Cc1ccc(F)cc1)Nc1cc(S(=O)(=O)N2CCOCC2)ccc1N1CCCC1`: -6.48%; `Cc1cccc(C(=O)NC(=S)N2CCN(c3ccc([N+](=O)[O-])cc3)CC2)c1`: -12.6%; `CCN(CC)c1ccc2oc(=O)c(C)nc2c1`: 26.6% (active).
Next, `O=C(/C=C/c1ccccc1)c1ccoc1`: 4.74%; `Cc1ccc(OCCCC(=O)NC(C)c2ccccc2)c(C)c1` (stereo not drawn): -0.61%.
Regarding `COc1cccc(/C=C(/CC(=O)Nc2ccc(N3CCOCC3)cc2)c2nc3ccccc3s2)c1`, the inhibition was 5.83%.
Then `COc1ccc(F)c(-c2nc(CN3CCC(c4ccccc4)CC3)c(C)o2)c1`, with -6.39%; and `O=C(NCCc1ccc(F)cc1)c1n[nH]c2ccccc12`, with -4.67%; and `O=C1Nc2ccccc2C12Nc1ccccc1S2` (stereo not drawn), with -1.86%.
Then `COC(=O)c1nc2n(n1)C(c1ccc([N+](=O)[O-])cc1)C(C(=O)Nc1ccc(Cl)cc1)=C(C)N2` (stereo not drawn), with 4.62%.
Take `Cc1nccn1CCCNC(=O)CC1C(=O)NCCN1Cc1ccc(Cl)c(F)c1` (stereo not drawn): the inhibition is -15.6%.
Next, `CC(C)(C)NC(=O)NC(=O)COC(=O)Cc1ccc(Cl)cc1Cl`: 16.8%.
Next, `COC(=O)Cc1nc2ccccc2[nH]1`: 9.21%.
Next, `Cc1cc(F)ccc1S(=O)(=O)N1CCCOC1CNC(=O)C(=O)NCCC1=CCCCC1` (stereo not drawn): -6.72%; `Cc1ccc(Nc2c(F)c(F)c(F)c(F)c2C(=O)O)c(C)c1`: -9.32%; `COc1cccc(C(=O)Nc2cc3c(cc2Br)OCCCO3)c1`: 5.11%.
`COc1cccc(OC)c1C(=O)NC(=S)Nc1ccc(N2CCOCC2)c(Cl)c1`: the inhibition is -0.95%.
Then `COc1ccc(NC(=S)Nc2ccc(S(N)(=O)=O)cc2)c(C)c1`, with -9.09%; and `O=C(c1ccc(Cl)cc1)c1cnc(Nc2ccccc2)s1`, with 25.8% (active); and `CCn1c(SCc2cc(=O)n3ccsc3n2)nc2ccccc21`, with -21.4%.
Then `O=C(Cc1ccccc1)NCc1ccc(F)cc1`, with -9.59%; and `CCOC(=O)c1sc(NC(=O)CSc2nc(O)c(Cc3ccccc3)c(=O)[nH]2)nc1C`, with 1.47%; and `Cc1ccc(C)c(NC(=O)CCC(=O)N/N=C2/CC(=O)CC(C)(C)C2)c1`, with 6.45%.
Then `Oc1ccccc1C=NC1CCCCC1N=Cc1ccccc1O` (stereo not drawn), with -2.31%.
With `CC(CC(=O)O)C(=O)c1ccc(Cl)c([N+](=O)[O-])c1` (stereo not drawn), the inhibition was 1.72%.
Then `O=C1c2cccc3c([N+](=O)[O-])ccc(c23)C(=O)N1CC1CCCO1` (stereo not drawn), with 84.1% (active); and `Cc1cccc(C)c1N1CCN(S(=O)(=O)N2CCCCC2)CC1`, with -5.18%.
For the molecule `CNc1nc(Nc2ccc(C)c(Cl)c2)nc(N)c1[N+](=O)[O-]`, the inhibition was -5.76%.
Then `CCN(CC)c1ccc2cc(C(=O)O)c(=O)oc2c1`, with 2.27%.
Regarding `C[n+]1ccc(/C=C/c2c[nH]c3ccccc23)cc1`, the inhibition was 35.4% (active).
Take `CCOC(=O)Cc1csc(NC(=O)CSc2ccc(Br)cc2)n1`: the inhibition was -6.41%.
Then `CC1=NN(C(=O)CCc2ccccc2O)C(O)(C(F)(F)F)C1` (stereo not drawn), with -5.78%.
